# Results taken from the antibiotic and cytotoxicity screens of Wong et al. (2023).
# Out of some 39,000 compounds screened, about 3,300 (8.5%) were called active. Only a selection was taken, and actives are over-represented in it overall.
# System: HepG2
# Experiment: cytotoxicity call (relative viability < 0.9)
# Settings: 10 µM
row,SMILES,cytotoxicity call
1,Cc1cc([N+](=O)[O-])cnc1N1CCNCC1,inactive
2,CN1CCN(c2ccccc2CN)CC1,inactive
3,CCCC(=O)O[C@H]1CN2CC[C@H](O)[C@@H]2[C@@H](O)[C@@H]1O,inactive
4,COC(=O)[C@H]1[C@H]2CO[C@@H]1CN2,inactive
5,NCCc1c[nH]c2ccc(C(N)=O)cc12,inactive
6,CN1CCc2cc3c(cc2C1O)OCO3.Cl (stereo not drawn),inactive
7,c1csc(N2CCNCC2)n1,inactive
8,N#Cc1cnccn1,inactive
9,COCCCNC(=O)[C@@]1(Cc2ccccc2CN=[N+]=[N-])N=C(c2ccc(OCCCO)cc2)O[C@H]1c1ccccc1N=[N+]=[N-],inactive
10,CN1CC(CNC(=O)OCc2ccccc2)CC2c3cccc4c3c(cn4C)CC21 (stereo not drawn),active
11,CC(=O)N[C@@H]1[C@H](O[C@@H]2O[C@H](C[C@@H](O)[C@H]3O[C@@H](n4ccc(=O)[nH]c4=O)[C@H](O)[C@@H]3O)[C@H](O)[C@H](O)[C@H]2NC(=O)/C=C/CCCCCCCCC(C)C)O[C@@H](CO)[C@H](O)[C@H]1O,active
12,CC1(C)CCNC1=O,inactive
13,COC1C(O)C(C)OC(OC2CCC3(C=O)C(CCC4C3CCC3(C)C(C5=CC(=O)OC5)CCC43O)C2)C1O (stereo not drawn),active
14,O=c1[nH]c2ccccc2n1C1CCN(CCCC(c2ccc(F)cc2)c2ccc(F)cc2)CC1,active
15,CC(C)N(CCC(C(N)=O)(c1ccccc1)c1ccccn1)C(C)C.O=P(O)(O)O (stereo not drawn),inactive
16,COc1ccc(C(=O)O[C@H]2CC[C@@]3(C)[C@@H]4CC[C@H]5[C@]6(O)C[C@H](O)[C@@]7(O)[C@@H](CN8C[C@@H](C)CC[C@H]8[C@@]7(C)O)[C@]6(O)C[C@@]53O[C@]24O)cc1OC,inactive
17,CN[C@H]1C[C@@H](N)[C@H](O)[C@@H](O[C@@H]2O[C@H](CO)[C@H](O)[C@@H]3O[C@@]4(O[C@H]23)O[C@H]([C@@H](N)CO)[C@H](O)[C@H](O)[C@H]4O)[C@@H]1O,inactive
18,N=C(N)N/N=C/c1ccc2c(c1)OCO2,inactive
19,CC1OC(OC2C=C3CCC4C(CCC5(C)C(c6ccc(=O)oc6)CCC45O)C3(C)CC2)C(O)C(O)C1O (stereo not drawn),active
20,[N-]=[N+]=NCc1ccccc1C[C@]1(C(=O)N2CCOCC2)N=C(c2ccc(OCCCO)cc2)O[C@H]1c1ccccc1N=[N+]=[N-],active
21,C[C@H](CO)N1C[C@H](C)[C@@H](CN(C)C(=O)Oc2ccc3ccccc3c2)OCc2cn(nn2)CCCC1=O,inactive
22,O=C1CNC[C@@H]2c3cccc(F)c3CCN12,inactive
23,CC1OC(OC2CCC3(C=O)C4CCC5(C)C(C6=CC(=O)OC6)CCC5(O)C4CCC3(O)C2)C(O)C(O)C1O (stereo not drawn),active
24,N#Cc1cccnc1N1CCNCC1,inactive
25,COc1cccc(C=O)c1OC,inactive

row,SMILES,cytotoxicity call
1,CN1CCCCC1c1ccc(-c2cccnc2)nc1.Cl (stereo not drawn),inactive
2,CC[C@H]1/C=C/C=C/C[C@@H](C)[C@H](O)[C@@](C)(O)C(=O)[C@@H](C)[C@H](O)[C@@H](C)C(=O)[C@@H](C)[C@H](O)[C@@H](C)/C=C/C(=O)O[C@@H]2[C@H](C)[C@H](CC1)O[C@]1(CC[C@H](C)[C@H](C[C@@H](C)O)O1)[C@H]2C,inactive
3,CC(C)[C@@]1(NC(=O)[C@H]2C[C@@H]3c4cccc5[nH]cc(c45)C[C@H]3N(C)C2)O[C@@]2(O)[C@H]3CCCN3C(=O)[C@@H](Cc3ccccc3)N2C1=O,inactive
4,CO[C@@H]1C=C[C@@H]2[C@H]1N2CCO (stereo partly drawn),inactive
5,O=C1CC(=O)N(Cc2ccccc2)C(=O)N1,inactive
6,CC[C@@H](C)NC=C1C(=O)NC(=O)NC1=O,inactive
7,O[C@H]1[C@H](O)[C@@H](O)CO[C@H]1NCCc1ccccc1,inactive
8,O=C1NC(=S)NC(=O)C1=Cc1ccccc1,inactive
9,O=C1NC(=S)NC(=O)C1c1ccccc1,inactive
10,CC(C)c1cccc(C(C)C)c1O,active
11,C=CCN1CCC23c4c5ccc(O)c4OC2C(=O)CCC3(O)C1C5.Cl (stereo not drawn),inactive
12,O=C1NCC2(CNC2)O1,inactive
13,C[C@@H](N)Cc1c[nH]c2ccc(O)cc12,inactive
14,Oc1ccccc1-c1ccccc1O,inactive
15,CN1CCC2(C)c3cc(O)ccc3N(C)C12.O=C(O)C=CC(=O)O (stereo not drawn),active
16,CCOCC(=O)N1CC[C@H]2CNC[C@H]21,inactive
17,CN(C)C(=O)[C@H]1CCC2(CCNCC2)CO1,inactive
18,C[C@@H]1CN([C@@H](C)CO)C(=O)c2c(c3ccccc3n2C)-c2ccccc2CO[C@H]1CN(C)C(=O)Oc1ccccc1,inactive
19,O=c1cccc2n1C[C@@H]1CNC[C@H]2C1,inactive
20,Cc1c(N)nc([C@H](CC(N)=O)NC[C@@H](N)C(N)=O)nc1C(=O)N[C@H](C(=O)N[C@@H](C)[C@H](O)[C@@H](C)C(=O)N[C@@H](C(=O)NCCc1nc(-c2nc(C(=O)NCCC[S+](C)C)cs2)cs1)[C@@H](C)O)[C@@H](O[C@H]1O[C@H](CO)[C@H](O)[C@@H](O)[C@H]1O[C@H]1O[C@H](CO)[C@@H](O)[C@H](OC(N)=O)[C@@H]1O)c1cnc[nH]1,inactive
21,Cn1cc(C(=O)Nc2nn[nH]n2)c2ccccc21,inactive
22,COC1=CC2C3Cc4ccc(OC)c(O)c4C2(CCN3C)CC1=O (stereo not drawn),inactive
23,C[C@H]1CN([C@@H](C)CO)C(=O)CCCn2nncc2CO[C@H]1CN(C)C(=O)Oc1ccc2ccccc2c1,inactive
24,O=c1[nH]c2ccccc2n1C1CCN(Cc2ccc(-c3nc4cc5[nH]cnc5cc4nc3-c3ccccc3)cc2)CC1,active
25,COC1C(O)C(C)OC(OC2CCC3(C)C4CCC5(C)C(C6=CC(=O)OC6)CCC5(O)C4CCC3(O)C2)C1O (stereo not drawn),inactive

row,SMILES,cytotoxicity call
1,CCOc1ccc(N2CCNCC2)nn1,inactive
2,C1CCNCC1,inactive
3,C1CC2(CCN1)OCCO2,inactive
4,C[N+]1(C)C2CCC1CC(OC(=O)C(CO)c1ccccc1)C2.O=[N+]([O-])[O-] (stereo not drawn),inactive
5,CC(=O)OC1CC2(C)C(c3ccoc3)CC3OC32C2(C)C(=O)C(O)=C3C(C)(C)C(=O)C=CC3(C)C12 (stereo not drawn),active
6,Cn1cc(N2C[C@@H]3CNC[C@@H]3C2=O)cn1,inactive
7,Cn1ccnc1C(=O)N[C@H]1CN[C@@H]2CCCO[C@@H]12,inactive
8,COc1ccc2[nH]cc(CCN)c2c1,inactive
9,O=C1CC[C@]2(CCCN(Cc3cnc[nH]3)C2)N1,inactive
10,NNc1ccn([C@H]2O[C@@H](CO)[C@@H](O)[C@@H]2O)c(=O)n1,inactive
11,Clc1nc(N2CCNCC2)c2[nH]cnc2n1,inactive
12,CN1C[C@H]2CON[C@@H]2C1,inactive
13,O=C(O)C[C@@H]1CC[C@H]2NC[C@H](O)COC[C@@H]2O1,inactive
14,Cc1nc2c(=O)n(C)c(=O)nc-2n(C)n1,active
15,c1ccc2c(c1)Nc1ccccc1S2,active
16,CN1CCCN(Cc2ccc(CN)cc2)CC1,inactive
17,O=[N+]([O-])OC1COC2C(O)COC12 (stereo not drawn),inactive
18,CN(C)C(=O)CN1C[C@H]2CON[C@@H]2C1,inactive
19,O=C(NC[C@H]1CC[C@]2(CNCCOC2)O1)c1ccnnc1,inactive
20,COC(=O)C1=CCCN(C)C1,inactive
21,S=C=NCc1ccccc1,active
22,CN(C)C(=O)Oc1ccc[n+](C)c1,inactive
23,C[C@H](O)[C@]12[C@@H]3CC=C[C@H]1N2CC3 (stereo partly drawn),inactive
